Drawing on PubChem BioAssay (Tox21), this text covers outcome and Potency for 23 compounds.

Values without a mark were called inactive. Results filed as inconclusive are left out. The source made the active and inactive calls. Unless noted, calls come from the whole dose curve; as a rule, active = well fitted curve in the direction sought with a large enough effect in the repeat runs; inconclusive = weak or mixed curves; inactive = no such curve, though single readings can be large; an effect the other way counts as inactive or inconclusive.

Experiment [1] is described as follows: qHTS assay to identify small molecule antagonists of the glucocorticoid receptor (GR) signaling pathway - cell viability counter screen (AID 720693). Note: nearly all actives have a fitted effect of over 55% in size.
The nature of experiment [2]: qHTS assay for identifying genotoxic compounds that show differential cytotoxicity against isogenic chicken DT40 cell lines with known DNA damage response pathways - wild type cell line (AID 743012). Note: nearly all actives have a fitted effect of over 60% in size. Note: potency is the fitted concentration of half-maximal effect. Summed up:
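300 wt DT40 cells/well; cpd (DMSO) pintool-transferred after ~0.5 h at 37 C/5% CO2; 40 h incubation; CellTiter-Glo added, 30 min RT; luminescence read.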
In general terms: qHTS replaces the single test concentration by a dilution series.

Experiment [3] can be described thus: qHTS assay for identifying genotoxic compounds that show differential cytotoxicity against isogenic chicken DT40 cell lines with known DNA damage response pathways - Rad54/Ku70 mutant cell line (AID 743015). Note: nearly all actives have a fitted effect of over 60% in size. Note: potency is the fitted concentration of half-maximal effect.
Experiment [4] can be described thus: qHTS assay to identify small molecule antagonists of the androgen receptor (AR) signaling pathway - cell viability counter screen (AID 743033; note: nearly all actives have a fitted effect of over 45% in size).
The target of experiment [5] is Androgen receptor (Homo sapiens) (UniProt P10275). Description: qHTS assay to identify small molecule antagonists of the androgen receptor (AR) signaling pathway (AID 743035; active = well fitted inhibition curve with a large enough effect in the signal ratio in the repeat runs, not every such curve was filed as active; the % refers to the signal ratio). Summed up:
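In this cell-based reporter screen, compounds were tested in concentration series against R1881-activated HEK293 cells expressing beta-lactamase under UAS control; after 16 h at 37C, FRET substrate was added and fluorescence read 2 h later.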

For experiment [6] the target is unchanged. Description: qHTS assay to identify small molecule agonists of the androgen receptor (AR) signaling pathway using the MDA cell line (AID 743040; note: nearly all actives have a fitted effect of over 20% in size; note: potency is the fitted concentration of half-maximal effect). Summed up: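 Testing was done with the MDA-kb2 AR-luc line, a human breast carcinoma stably transfected with MMTV-luciferase containing AR and GR response elements. Cells were exposed 16 h at 37C before ONE-Glo luminescence detection.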

Experiment [7] in a line: qHTS assay to identify small molecule antagonists of the androgen receptor (AR) signaling pathway using the MDA cell line - cell viability counter screen (AID 743041; note: nearly all actives have a fitted effect of over 45% in size). In short, it runs like this:
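Compound exposure lasted 16 h at 37C in MDA-kb2 AR-luc cells stimulated with R1881. Protease-based CellTiter-Fluor reagent was applied for the final 30 min and fluorescence measured.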

Experiment [8] concerns the target Androgen receptor (Homo sapiens) (UniProt P10275). Nature of the experiment: qHTS assay to identify small molecule antagonists of the androgen receptor (AR) signaling pathway using the MDA cell line (AID 743042; note: nearly all actives have a fitted effect of over 55% in size). Summed up:
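MDA-kb2 breast carcinoma cells carrying MMTV-luciferase (AR/GR responsive) were co-treated with compounds and the agonist R1881 for 16 h at 37C. Inhibition read as ONE-Glo luminescence; CellTiter-Fluor fluorescence measured in parallel for cytotoxicity.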

The nature of experiment [9]: qHTS assay for identifying genotoxic compounds that show differential cytotoxicity against isogenic chicken DT40 cell lines with known DNA damage response pathways - Rev3 mutant cell line (AID 743014). Note: nearly all actives have a fitted effect of over 55% in size.
Experiment [10] concerns the target Androgen receptor (Homo sapiens) (UniProt P10275). Nature of the experiment: qHTS assay to identify small molecule agonists of the androgen receptor (AR) signaling pathway (AID 743036; active = well fitted activation curve with a large enough effect in the signal ratio in the repeat runs, with a control signal flat, not every such curve was filed as active; the % refers to the signal ratio). In short, it runs like this: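 Screening used 2,000 AR-bla HEK293 cells per well, treated 16 h at 37C with test compounds in DMSO alongside positive and DMSO-only controls; beta-lactamase activity was then read by LiveBLAzer B/G FRET fluorescence after 2 h at room temperature.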

Androgen receptor (Homo sapiens), sequence (P10275 whole entry, looked up): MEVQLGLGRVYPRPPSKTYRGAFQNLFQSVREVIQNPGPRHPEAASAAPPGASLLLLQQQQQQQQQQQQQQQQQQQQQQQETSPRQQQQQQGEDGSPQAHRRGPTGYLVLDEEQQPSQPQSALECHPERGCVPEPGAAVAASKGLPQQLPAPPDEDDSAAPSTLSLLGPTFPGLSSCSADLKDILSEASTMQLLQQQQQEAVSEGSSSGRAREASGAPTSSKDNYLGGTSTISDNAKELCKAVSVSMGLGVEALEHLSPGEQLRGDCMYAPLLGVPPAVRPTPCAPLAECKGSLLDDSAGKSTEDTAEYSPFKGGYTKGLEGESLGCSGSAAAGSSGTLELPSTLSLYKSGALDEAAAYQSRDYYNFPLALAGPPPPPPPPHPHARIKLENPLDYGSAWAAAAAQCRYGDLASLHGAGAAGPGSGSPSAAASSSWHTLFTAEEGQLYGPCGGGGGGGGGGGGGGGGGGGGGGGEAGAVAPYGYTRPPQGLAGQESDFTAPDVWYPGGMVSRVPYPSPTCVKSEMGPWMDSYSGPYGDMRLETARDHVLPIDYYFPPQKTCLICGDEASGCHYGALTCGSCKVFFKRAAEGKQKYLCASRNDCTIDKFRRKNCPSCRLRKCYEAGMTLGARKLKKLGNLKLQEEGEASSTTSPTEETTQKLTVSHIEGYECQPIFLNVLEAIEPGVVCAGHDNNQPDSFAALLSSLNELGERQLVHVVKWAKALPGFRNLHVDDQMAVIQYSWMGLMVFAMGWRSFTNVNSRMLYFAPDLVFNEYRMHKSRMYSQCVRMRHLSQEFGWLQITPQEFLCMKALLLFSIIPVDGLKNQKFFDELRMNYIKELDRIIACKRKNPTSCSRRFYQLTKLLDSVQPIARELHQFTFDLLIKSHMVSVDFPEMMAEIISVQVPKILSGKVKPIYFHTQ

Take `CCCOCC(C)OCC(C)O` (configuration not stated): the result in [1], in [4] and in [8] was inactive. In addition, the Potency result in experiment [2], in experiment [3], in [5], in experiment [6] and in experiment [7] was “inactive” in each case.

`COc1cccc(Br)c1`: the call in [1], in experiment [10] and in experiment [8] was inactive. In addition, the Potency entry in experiment [2], in experiment [9], in experiment [5], in experiment [6] and in experiment [7] was “inactive” in each case.

As to `CC(C)(C)C(=O)/C=C/c1ccc(Cl)cc1`, the compound was called inactive in experiment [1] and in experiment [4]. Besides, the Potency result in experiment [2] and in experiment [7] was “inactive” throughout.

Take `NC(=O)c1c(Cl)cccc1Cl`: the outcome in [1] and in [4] was inactive. Also, the Potency entry in experiment [2] and in [7] was “inactive” throughout.

On to `O=[N+]([O-])c1ccc(CCO)cc1`, for which the result in experiment [1] and in [4] was inactive. In addition, the Potency result in experiment [2], in experiment [3] and in experiment [7] was “inactive” in each case.

In the case of `CCCOc1ccccc1-c1nc2n[nH]nc2c(=O)[nH]1`, the result in experiment [1] and in [4] was inactive. The Potency entry in experiment [2] and in experiment [7] was “inactive” in each case.

As to `CCC(C)(C)C1CCC(OC)CC1` (configuration not stated), the outcome in [1] and in [4] was inactive. Moreover, the Potency result in experiment [2] and in experiment [7] was “inactive” in each case.

Regarding `O=C(O)Cc1cc(I)c(Oc2cc(I)c(O)c(I)c2)c(I)c1`, the compound was called inactive in experiment [1] and in [4]. Moreover, the Potency entry in experiment [2], in experiment [3] and in experiment [7] was “inactive” throughout.

Consider `C=CCSCC1Nc2cc(Cl)c(S(N)(=O)=O)cc2S(=O)(=O)N1` (configuration not stated), for which, in experiment [1], the outcome was inactive. Moreover, the Potency entry in [2], in experiment [3] and in experiment [7] was “inactive” throughout.

For `CCCCCCCCCCCCI`, the result in experiment [1] and in [4] was inactive. Besides, the Potency in [2] is 54.7 µM (active); in [3] it was 27.4 µM (active). Besides, in experiment [7], the Potency entry was “inactive”.

Turning to `CN(C)CCn1nnnc1SCC1=C(C(=O)O)N2C(=O)[C@@H](NC(=O)Cc3csc(N)n3)[C@H]2SC1`, the compound was called inactive in experiment [1], in experiment [10] and in experiment [8]. Besides, the Potency result in experiment [2], in experiment [3], in experiment [5], in experiment [6] and in [7] was “inactive” throughout.

With `O=C(O)c1cccc(C(=O)O)n1`, the result in [1] and in [4] was inactive. In addition, the Potency entry in [2] and in experiment [7] was “inactive” throughout.

On to `CSc1nc(NC2CC2)nc(NC(C)(C)C)n1`, for which the call in experiment [1] and in experiment [4] was inactive. For the same compound, the Potency in experiment [2] and in [3] was 54.5 µM (active) each time. Moreover, the Potency result in experiment [7] is “inactive”.

`CCCC(C)C(=O)O` (configuration not stated): the call in experiment [1] was inactive. Further, the Potency result in experiment [2] and in [7] was “inactive” in each case.

As to `CC(C)N1C(=O)c2ccccc2C1=O`, in experiment [1], the call was inactive. Moreover, the Potency entry in experiment [2], in experiment [3] and in experiment [7] was “inactive” in each case.

For `C[C@H]1O[C@@H](n2cc(F)c(=O)[nH]c2=O)[C@H](O)[C@@H]1O`, the result in experiment [1] was inactive. The Potency in experiment [2] is 21.1 µM (active); in experiment [3], 23.7 µM (active). Besides, the Potency entry in experiment [7] was “inactive”.

Turning to `C(=C(c1ccccc1)c1ccccc1)c1ccccc1`, the result in experiment [1] and in [4] was inactive. Besides, the Potency result in experiment [2] and in experiment [7] was “inactive” throughout.

For `CC(C)(C)OC(=O)N1C[C@@H](F)C[C@H]1C(=O)O`, the call in experiment [1] and in experiment [4] was inactive. Moreover, the Potency entry in [2] and in [7] was “inactive” throughout.

On to `CC/C=C\CCCCO`, for which the compound was classed as inactive in experiment [1] and in experiment [4]. The Potency result in [2] and in experiment [7] was “inactive” each time.

Take `Cc1nc(-c2ccc(OCC(C)C)c(C#N)c2)sc1C(=O)O`: the compound was classed as inactive in experiment [1] and in experiment [8]. The Potency result in [2] and in experiment [7] was “inactive” each time. The Potency in experiment [6] was 1.19 µM (active).

Regarding `CCOC(=O)[C@H](CCc1ccccc1)N[C@@H](C)C(=O)N1CCC[C@H]1C(=O)O`, the result in experiment [1] and in experiment [4] was inactive. Also, the Potency result in experiment [2] and in experiment [7] was “inactive” throughout.

For `N#CCc1ccccc1[N+](=O)[O-]`, the result in [1] was inactive. Besides, the Potency result in experiment [2] and in experiment [7] was “inactive” throughout.

On to `CC(C)=CC(=O)O`, for which the compound was called inactive in experiment [1] and in [4]. The Potency entry in experiment [2] and in experiment [7] was “inactive” each time.
